Among the test systems are HCT-15 colon; HT29 colon; SNB-75 CNS; SNB-19 CNS; U251 CNS; PC-3 prostate; SK-MEL-5 melanoma; UACC-62 melanoma; LOX IMVI melanoma; SK-MEL-28 melanoma; SK-MEL-2 melanoma; EKVX NSCLC; SN12C renal; UO-31 renal; TK-10 renal; ACHN renal; A498 renal; CCRF-CEM leukemia; MOLT-4 leukemia; SR leukemia.
What all share (assay): NCI-60 one-dose screen, 48 h (100 = growth as untreated, 0 = no growth, -100 = all killed)
Holding throughout (conditions): 10 µM unless noted

The panel holds about 83,000 compounds, 20% with a hit somewhere; the sample as a whole holds those more often.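 Testing used 96-well plates and a 48-hour single-concentration exposure. Example: -40 means 40% of the starting cells died.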 Unmarked numbers belong to inactive results. Activity calls are given as the source filed them. The calls were made as follows: active = growth percent below 10; inactive = the rest.

Regarding `COc1cccc(NC(=O)Nc2ccc(Nc3ncnc4[nH]c(C)c(C)c34)cc2)c1`, the growth in the assay on HCT-15 colon was 94.1%; in the assay on HT29 colon, 95.5%; in the assay with SNB-75 CNS it was 82.2%; in the assay with SNB-19 CNS, 98.5%; in the assay with U251 CNS, 90.3%; in the assay with PC-3 prostate, 93.9%. Besides, the growth is 102% with SK-MEL-5 melanoma; 96.6% in the assay with UACC-62 melanoma; 99.7% in the assay with LOX IMVI melanoma; 104% in the assay on SK-MEL-28 melanoma; 104% with SK-MEL-2 melanoma; 96.5% in the assay with EKVX NSCLC. Also, the growth in the assay on SN12C renal was 95%; in the assay on UO-31 renal it was 85.2%; with TK-10 renal, 112%; in the assay with ACHN renal it was 102%; in the assay on A498 renal, 107%; in the assay with CCRF-CEM leukemia, 86.1%. Besides, the growth in the assay with MOLT-4 leukemia was 78.8%; in the assay on SR leukemia it was 91.1%.

Consider `CCOCc1cc(C(C)(C)C)ccc1O`, for which the growth in the assay with HCT-15 colon is 104%; with HT29 colon, 94.6%; in the assay with SNB-75 CNS it was 87.4%; in the assay on SNB-19 CNS, 98.3%; in the assay with U251 CNS it was 94%; with PC-3 prostate, 93.7%. The growth in the assay on SK-MEL-5 melanoma is 99.5%; in the assay with UACC-62 melanoma, 94.4%; with LOX IMVI melanoma, 96.5%; in the assay on SK-MEL-28 melanoma it was 106%; with SK-MEL-2 melanoma, 110%; with EKVX NSCLC it was 98.3%. For the same molecule, the growth in the assay on SN12C renal was 102%; with UO-31 renal it was 94.5%; in the assay on TK-10 renal it was 93.8%; with ACHN renal, 105%; with A498 renal, 74.2%; in the assay with CCRF-CEM leukemia, 101%. Also, the growth with MOLT-4 leukemia was 99.4%; in the assay with SR leukemia, 88.7%.

On to `COc1ccc(-c2[nH]c3ccc(OC)cc3c2C=C(C#N)C#N)cc1`, for which the growth in the assay with HCT-15 colon is 38.6%; in the assay with HT29 colon it was 15%; in the assay with SNB-75 CNS, 21.3%; with SNB-19 CNS it was 76.2%; in the assay with U251 CNS, 35.7%; with PC-3 prostate, 21.7%. In addition, the growth in the assay with SK-MEL-5 melanoma is 15.5%; in the assay on UACC-62 melanoma, 33.1%; in the assay with LOX IMVI melanoma, 63%; with SK-MEL-28 melanoma, 54.2%; in the assay on SK-MEL-2 melanoma it was 34.3%; in the assay on EKVX NSCLC it was 36.5%. Further, the growth is 63.1% in the assay with SN12C renal; 50.1% in the assay on UO-31 renal; 70.4% with TK-10 renal; 63.9% in the assay on ACHN renal; 52.6% in the assay on A498 renal; 11.1% with CCRF-CEM leukemia. Also, the growth in the assay with MOLT-4 leukemia was 27.3%; in the assay with SR leukemia, -3.05% (active).

As for `COc1cc(-c2csc(NC(=O)Nc3ccc(C(F)(F)F)cc3)n2)cc(OC)c1OC`, the growth was 10.6% in the assay with HCT-15 colon; 3.06% (active) in the assay with HT29 colon; -12.1% (active) with SNB-75 CNS; 14.1% with SNB-19 CNS; 6.12% (active) with U251 CNS; 3.3% (active) in the assay with PC-3 prostate. In addition, the growth is -54.7% (active) in the assay on SK-MEL-5 melanoma; -0.579% (active) in the assay on UACC-62 melanoma; 4.24% (active) in the assay on LOX IMVI melanoma; 16.3% in the assay with SK-MEL-28 melanoma; -23.8% (active) in the assay with SK-MEL-2 melanoma; 5.7% (active) with EKVX NSCLC. Besides, the growth in the assay on SN12C renal was 3.08% (active); with UO-31 renal it was -2.16% (active); in the assay with TK-10 renal, 4.58% (active); in the assay on ACHN renal it was 3.21% (active); in the assay on A498 renal, -24.1% (active); with CCRF-CEM leukemia, 5.13% (active). Moreover, the growth is -9.27% (active) in the assay on MOLT-4 leukemia and -3.44% (active) in the assay on SR leukemia.

In the case of `Sc1cccc2cccnc12`, the growth in the assay on HCT-15 colon is 30.1%; with HT29 colon, 15.8%; in the assay with SNB-75 CNS it was 52.8%; with SNB-19 CNS, 42.7%; with U251 CNS, 23.2%; in the assay on PC-3 prostate, 43.7%. Moreover, the growth in the assay on SK-MEL-5 melanoma was -10.9% (active); in the assay on UACC-62 melanoma, -3.89% (active); in the assay on LOX IMVI melanoma it was 7.92% (active); in the assay with SK-MEL-28 melanoma, 36.3%; with SK-MEL-2 melanoma, 21.5%; in the assay with EKVX NSCLC, 29.2%. The growth is 39.3% in the assay with SN12C renal; 25.6% with UO-31 renal; 48.3% in the assay with TK-10 renal; 30.1% with ACHN renal; 65.9% in the assay with A498 renal; 14.4% in the assay with CCRF-CEM leukemia. The values for the growth in the assay with MOLT-4 leukemia and with SR leukemia were 22.2% and 6.61% (active), respectively.

Regarding `C/C(=N\NC(=O)c1ccncc1)c1ccc(N)cc1`, the growth with HCT-15 colon was 103%; in the assay on HT29 colon, 97.2%; with SNB-75 CNS it was 88.8%; with SNB-19 CNS, 94.6%; with U251 CNS, 97.7%; in the assay with PC-3 prostate, 85.8%. For the same molecule, the growth in the assay on SK-MEL-5 melanoma was 98.8%; in the assay on UACC-62 melanoma, 93.6%; in the assay on LOX IMVI melanoma, 98%; in the assay on SK-MEL-28 melanoma, 106%; with SK-MEL-2 melanoma it was 105%; in the assay with EKVX NSCLC, 101%. The growth with SN12C renal was 97.1%; with UO-31 renal it was 89.5%; in the assay with TK-10 renal it was 103%; in the assay with ACHN renal, 109%; in the assay with A498 renal, 90.6%; with MOLT-4 leukemia, 92.4%. The growth in the assay with SR leukemia was 85.8%.

With `O=C(NCc1ccccc1)c1ccc2c(c1)NC(=O)[C@@H]1CCCN21`, the growth with HCT-15 colon was 99.6%; in the assay on HT29 colon it was 103%; in the assay on SNB-75 CNS, 86.6%; in the assay on SNB-19 CNS, 94.6%; in the assay on U251 CNS, 102%; in the assay with PC-3 prostate, 103%. Also, the growth in the assay on SK-MEL-5 melanoma was 101%; in the assay on UACC-62 melanoma, 93.7%; in the assay with LOX IMVI melanoma, 91.2%; in the assay with SK-MEL-28 melanoma, 103%; in the assay on SK-MEL-2 melanoma it was 99%; in the assay on EKVX NSCLC, 101%. In addition, the growth in the assay with SN12C renal was 105%; with UO-31 renal, 90.9%; in the assay on TK-10 renal, 93.8%; in the assay on ACHN renal, 98.7%; with A498 renal, 70.3%; in the assay with CCRF-CEM leukemia, 116%. Moreover, the growth was 113% with MOLT-4 leukemia and 106% with SR leukemia.

For the molecule `COc1ccc(/C=C/C(=O)c2ccc(NC(=O)CSc3nnc(-c4ccc(OC)c(OC)c4)n3-c3ccccc3)cc2)cc1`, the growth is 4.42% (active) with HCT-15 colon; 43.7% in the assay with HT29 colon; 63.3% with SNB-75 CNS; 60.5% in the assay on SNB-19 CNS; -9.68% (active) in the assay with U251 CNS; 53.1% in the assay on PC-3 prostate. The growth was 73.4% in the assay on SK-MEL-5 melanoma; 68.4% with UACC-62 melanoma; -87.5% (active) in the assay with LOX IMVI melanoma; 95.8% with SK-MEL-28 melanoma; 74.7% in the assay on SK-MEL-2 melanoma; 66% in the assay with EKVX NSCLC. Besides, the growth is 40.5% with SN12C renal; -81.3% (active) in the assay with UO-31 renal; 101% in the assay on TK-10 renal; 59.9% in the assay on ACHN renal; 93.5% with A498 renal; -20.9% (active) in the assay on CCRF-CEM leukemia. In addition, the values for the growth with MOLT-4 leukemia and with SR leukemia were 10.8% and -38.2% (active), respectively.

The values above are taken from PubChem BioAssay (NCI).
